Measurements from PubChem BioAssay (NCI).
About 83,000 compounds went through this panel and 20% of them were active in at least one assay; those are over-represented in the sample as a whole.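 Assay: single dose, 48 h. Readout: percent growth (0 = no net growth; negative = cell death). Active: <10.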 Unmarked numbers belong to inactive results. Calls of active or inactive are those of the source.

What was measured:
Assay in all cases: NCI-60 one-dose screen, 48 h (100 = growth as untreated, 0 = no growth, -100 = all killed)
Settings in all cases: 10 µM unless noted
SR leukemia = system: SR leukemia
RPMI-8226 leukemia = system: RPMI-8226 leukemia
OVCAR-8 ovarian = system: OVCAR-8 ovarian
OVCAR-5 ovarian = system: OVCAR-5 ovarian
OVCAR-4 ovarian = system: OVCAR-4 ovarian
SK-OV-3 ovarian = system: SK-OV-3 ovarian
IGROV1 ovarian = system: IGROV1 ovarian
OVCAR-3 ovarian = system: OVCAR-3 ovarian
HS 578T breast = system: HS 578T breast
NCI/ADR-RES ovarian = system: NCI/ADR-RES ovarian

Row | SMILES | growth (SR leukemia) | growth (RPMI-8226 leukemia) | growth (OVCAR-8 ovarian) | growth (OVCAR-5 ovarian) | growth (OVCAR-4 ovarian) | growth (SK-OV-3 ovarian) | growth (IGROV1 ovarian) | growth (OVCAR-3 ovarian) | growth (HS 578T breast) | growth (NCI/ADR-RES ovarian)
1 | COC(=O)c1ccc2oc(NC(=O)c3ccc(Nc4ccc([N+](=O)[O-])cc4C)c([N+](=O)[O-])c3)nc2c1 | 111% | 108% | 104% | 109% | 100% | 102% | 104% | 105% | 93.2% | 106%
2 | Cn1c(=O)[nH]c(=O)c2nc(CCC(=O)NCCC(=O)O)c(=O)[nH]c21 | 113% | 111% | 101% | 106% | 106% | 101% | 98.6% | 113% | 89.8% | 105%
3 | CC(C)C[C@@H](NC(=O)[C@@H](Cc1ccccc1)NC(=O)c1cnccn1)B1Oc2ccc(C[C@H](NC(=O)[C@H](Cc3ccc4c(c3)OB([C@@H](CC(C)C)NC(=O)[C@@H](Cc3ccccc3)NC(=O)c3cnccn3)O4)NC(=O)[C@@H](N)CC3CCC4OB([C@@H](CC(C)C)NC(=O)[C@@H](CC5CCCCC5)NC(=O)C5CNCCN5)OC4C3)C(=O)NCCCC[C@@H]3NC(=O)[C@@H](Cc4ccccc4)NC(=O)[C@H](CC(=O)O)NC(=O)CNC(=O)[C@H](CCCNC(=N)N)NC3=O)cc2O1 (stereo not given in full) | 1.49% (active) | 0.76% (active) | -45.3% (active) | -31% (active) | -26.7% (active) | -30% (active) | -8.65% (active) | -49.3% (active) | 5.06% (active) | -8.71% (active)
4 | Cc1ccc(NC(=O)/C=C/c2ccccc2)c(C(N)=O)c1 | -23.3% (active) | 23.2% | 55.1% | 51.8% | 31.4% | 2.6% (active) | 91.4% | -25.8% (active) | -3.46% (active) | 24.7%
5 | COc1ccc(C(=O)c2sc3nc(C)cc(C)c3c2N)cc1OC | 83.5% | 96% | 65.7% | 104% | 85.3% | 77.6% | 88.8% | 94.8% | 91.2% | 90.2%
6 | CCc1c(Nc2ccccc2C)nc(N)[nH]c1=O | 85.9% | 104% | 119% | 92.3% | 107% | 109% | 93.4% | 110% | 115% | 109%
7 | CCN(CC)c1ccc2c(c1)Oc1nc(N)c(C#N)c(N)c1C2Sc1ccc(SC)cc1 (stereo not given) | -18.8% (active) | -37.3% (active) | -7.42% (active) | -27.1% (active) | -2.7% (active) | -4.96% (active) | -13.9% (active) | -30.4% (active) | 26% | 10.8%
8 | O=C(COc1cccc(/C=C2\COc3ccccc3C2=O)c1)Nc1nccs1 | -73.8% (active) | -67% (active) | 20.3% | 81.8% | 97.2% | 99.8% | 5.16% (active) | 73.8% | -6.5% (active) | 45.6%
9 | O=c1nc2oc3ccc4ccccc4c3cc-2s1 | 24.3% | 14.7% | 29.8% | 53.3% | 62.5% | 28.5% | 37.2% | 6% (active) | 3.65% (active) | 91.1%
10 | N#Cc1cnn(-c2nc3c(Cl)cccc3s2)c1N | 89.9% | 95.7% | 80.8% | 108% | -4.16% (active) | 78.1% | 84% | 98.1% | 84.2% | 82%
11 | COc1cc(C)c(C2C(C#N)=C(N)Oc3n[nH]c(-c4cccs4)c32)cc1C(C)C (stereo not given) | 87.1% | 87.5% | 89.1% | 115% | 103% | 98% | 108% | 109% | 103% | 103%
12 | COc1cc(C(=O)/C=C/c2cccnc2Nc2ccc(Cl)cc2)cc(OC)c1OC | 5.22% (active) | -30.2% (active) | -17.6% (active) | -78.3% (active) | -90.4% (active) | -5.2% (active) | -60.9% (active) | -97.1% (active) | 29.4% | 3.59% (active)
13 | Cc1ccc2oc(=O)cc(C3c4ccc([nH]4)C(c4cc(=O)oc5ccc(C)cc45)c4ccc([nH]4)C(c4cc(=O)oc5ccc(C)cc45)c4ccc([nH]4)C(c4cc(=O)oc5ccc(C)cc45)c4ccc3[nH]4)c2c1 (stereo not given) | -36.5% (active) | -21.3% (active) | -47.8% (active) | -11.7% (active) | -6.02% (active) | -30.7% (active) | -20.1% (active) | -65% (active) | -37% (active) | -25% (active)
14 | CCN1CCC2(CC1)NC(=O)c1c(c3ccc(Cl)c(Cl)c3n1C)C2C#N (stereo not given) | 26.5% | 16.6% | 76.9% | 74.3% | 63.8% | 87.6% | 55.8% | 56.2% | 53.8% | 63.4%
15 | Cn1cc(C(=O)c2nc(-c3c[nH]c4ccccc34)no2)c2ccccc21 | 44.1% | 78.9% | 91.1% | 66% | 57.3% | 69.8% | 25.7% | 12.8% | 56.2% | 64.2%
16 | CCOc1cc2ncc(C#N)c(Nc3ccc(F)c(Cl)c3)c2cc1NC(=O)CC1CCSS1 (stereo not given) | -27.8% (active) | -5.51% (active) | -41.7% (active) | -40.6% (active) | -69.4% (active) | -91.7% (active) | -45.9% (active) | -86.3% (active) | -17.4% (active) | -30.3% (active)
17 | CN1CCN(c2nc(NCCCCNc3ccnc4cc(Cl)ccc34)c3ccccc3n2)CC1 | -26.6% (active) | -8.38% (active) | 38.3% | 112% | 68.5% | 104% | 78.2% | 76.6% | 81.1% | 95.3%
18 | O=C1NC(=O)C(c2ccc(Cl)cc2Cl)N1 (stereo not given) | 92.6% | 109% | 112% | 106% | 113% | 108% | 114% | 112% | 102% | 106%
19 | CCC#CC[C@H](O)C/C=C1/C(=O)C=C[C@@H]1C/C=C\CCCC(=O)OC | -8.41% (active) | -13.6% (active) | 7.14% (active) | 32.4% | 29.1% | 35.5% | 14% | 12.5% | 52.6% | 14.4%
20 | COc1cc(/C=C/C(=O)Nc2cccnc2Nc2ccc(F)cc2)cc(OC)c1OC | 82.5% | 69.1% | 81.7% | 105% | 93% | 107% | 139% | 113% | 99.4% | 101%
21 | C=C1C(=O)O[C@H]2[C@H]1CC/C(COC(=O)c1cc3cc(OC)ccc3[nH]1)=C\CC[C@@]1(C)O[C@@H]21 | -21.1% (active) | -20.3% (active) | -66.9% (active) | -58.6% (active) | -81.5% (active) | 50.6% | -77.1% (active) | -97.4% (active) | -3.89% (active) | -0.39% (active)
22 | Clc1ccc2c(NCCCCNc3nc(N4CCCCC4)nc4ccccc34)ccnc2c1 | -35.7% (active) | -45.9% (active) | 11.7% | 17.1% | 29.8% | 50.8% | 20.8% | -27.3% (active) | -19.9% (active) | 19.3%
